Calls of active or inactive are those of the source.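 How the source made its calls: active means potency half-inhibition concentration of 75 µM or lower; inconclusive means potency above 75 µM but under 100 µM; inactive means potency of 100 µM or higher.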
Each compound was assayed against Ubiquitin carboxyl-terminal hydrolase 7 (Homo sapiens) (UniProt Q93009) (assay: Inhibitors of USP1/UAF1: Hit Validation in USP7 Diubiquiting Gel Assay). Conditions: USP7 K63 diubiquitin cleavage, SDS-PAGE gel densitometry.
Sequence of Ubiquitin carboxyl-terminal hydrolase 7 (Homo sapiens) (Q93009 whole entry, looked up): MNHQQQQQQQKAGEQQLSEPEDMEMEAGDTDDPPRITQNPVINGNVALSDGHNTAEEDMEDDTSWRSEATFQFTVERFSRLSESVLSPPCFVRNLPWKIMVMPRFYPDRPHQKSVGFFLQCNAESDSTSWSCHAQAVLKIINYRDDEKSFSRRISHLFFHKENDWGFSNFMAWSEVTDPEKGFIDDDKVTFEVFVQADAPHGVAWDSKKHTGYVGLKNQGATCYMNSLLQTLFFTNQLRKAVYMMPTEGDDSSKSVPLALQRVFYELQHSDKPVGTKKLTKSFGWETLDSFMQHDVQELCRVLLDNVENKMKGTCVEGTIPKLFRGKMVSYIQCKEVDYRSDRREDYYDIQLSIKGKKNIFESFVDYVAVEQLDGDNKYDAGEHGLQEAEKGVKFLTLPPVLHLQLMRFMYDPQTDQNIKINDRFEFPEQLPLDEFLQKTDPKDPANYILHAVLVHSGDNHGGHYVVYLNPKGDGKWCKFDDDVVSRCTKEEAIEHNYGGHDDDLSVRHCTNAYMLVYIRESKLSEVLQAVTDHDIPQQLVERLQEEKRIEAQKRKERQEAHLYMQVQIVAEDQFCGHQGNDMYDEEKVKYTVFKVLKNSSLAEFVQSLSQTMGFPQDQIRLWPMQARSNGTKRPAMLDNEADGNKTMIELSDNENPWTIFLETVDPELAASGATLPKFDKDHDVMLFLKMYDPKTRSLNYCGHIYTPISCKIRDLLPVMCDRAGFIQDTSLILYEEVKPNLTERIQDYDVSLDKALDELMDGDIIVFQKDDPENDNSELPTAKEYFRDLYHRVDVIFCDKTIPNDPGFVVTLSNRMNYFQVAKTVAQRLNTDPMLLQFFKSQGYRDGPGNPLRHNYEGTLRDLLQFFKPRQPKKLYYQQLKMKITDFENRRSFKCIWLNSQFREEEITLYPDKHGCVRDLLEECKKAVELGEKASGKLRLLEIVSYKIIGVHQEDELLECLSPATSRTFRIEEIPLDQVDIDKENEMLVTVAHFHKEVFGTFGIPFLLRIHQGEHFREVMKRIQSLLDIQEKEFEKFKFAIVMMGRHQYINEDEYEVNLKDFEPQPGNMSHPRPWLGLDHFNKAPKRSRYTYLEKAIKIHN
Source text: Deubiquitinating enzymes (DUBs) are a class of enzymes that can cleave isopeptide bond formed between the C-terminal carboxylate of ubiquitin and a lysine side-chain amino group on the target protein. Among them, ubiquitin specific proteases (USPs) constitute the largest DUB family. Human USPs are emerging as promising targets for pharmacological intervention because of their connection to a number of human diseases, including prostate, colon and breast cancer (1, 2), pediatric acute lymphoblastic leukemia (3), and familial cylindromatosis (4). The advantage of inhibiting USPs lies in the potential specificity of therapeutic intervention that can lead to better efficacy and reduce nonspecific side effects. In a collaboration between the University of Delaware and the NIH Chemical Genomics Center, a high-throughput screen assay was developed to screen for USP1/UAF1 inhibitors. This miniaturized assay has a fluorescent read-out and is used to screen the NIH Molecular Libraries Small Molecule Repository (MLSMR) in order to identify a small molecule that inhibits USP1. Follow-up assays have also been developed to further test the hits from the primary screen. This assay validates the hits identified from the primary screen using a USP7 diubiquiting gel assay. NIH Chemical Genomics Center [NCGC] NIH Molecular Libraries Probe Centers Network [MLPCN] MLPCN Grant: DA030552-01 Assay Submitter (PI): Zhihao Zhuang, University of Delaware 1. Priolo, C., et al. (2006) The isopeptidase USP2a protects human prostate cancer from apoptosis. Cancer Res 66, 8625-8632 2. Popov, N., et al. (2007) The ubiquitin-specific protease USP28 is required for MYC stability. Nat Cell Biol 9, 765-774 3. […]
The inhibition assay contains 5 nM USP7, 2 microM K63 linked diubiquitin, and inhibitors at varied concentrations (0.08 microM - 114 microM). […] The intensity of the individual diubiquitin and monoubiquitin band was quantified using Quantity One 4.3.1 (Biorad, Hercules, CA). The percentage of the conversion was determined and used to calculate the reaction rate. […]

Potency, active:
Cc1cccc(CNc2ccnc(-c3ccccc3C(F)(F)F)n2)c1 20.9 µM, Cc1ccccc1-c1nc(NCc2cccs2)c2ccccc2n1 19.4 µM, FC(F)(F)c1ccccc1-c1nc(NCc2cccs2)c2ccccc2n1 37.8 µM
